# “And” between values parts separate entries of the source, which are not always exact repeats. Identical values can stand only once. Some structures have more than one record in an assay (separate samples or runs), and their calls can disagree. The source made the active and inactive calls. Rule for the calls: active = hit-call score of the fitted dose curve at least 0.9, where 1 is the maximum; inactive = score below 0.9.
# What was measured:
# Details in all cases: mRNA level, 48 h; actives raise or lower the signal
# CYP2C8 (gene 1558) = assay: LTEA_HepaRG_CYP2C8: Life Technologies and Expression Analysis (LTEA) Assay for CYP2C8 using HepaRG (AID 2283483)
# Summary of the method: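 HepaRG (human liver line), 48 h chemical exposure, 8-pt half-log series from 100 uM, 0.5% DMSO vehicle. Readout: CYP2C8 transcript by qRT-PCR, housekeeping-normalized. Bidirectional fit vs DMSO baseline.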
# CYP2C9 (gene 1559) = assay: LTEA_HepaRG_CYP2C9: Life Technologies and Expression Analysis (LTEA) Assay for CYP2C9 using HepaRG (AID 2283484)
# Summary of the method: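 HepaRG, 48 h dosing, 8-pt half-log series, top 100 uM, 0.5% DMSO vehicle. Read-out: CYP2C9 transcript by TaqMan qRT-PCR, housekeeping-normalized (ACTB/GAPDH/POLR2A). Gain or loss fitted vs DMSO baseline.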
# CYP2E1 (gene 1571) = assay: LTEA_HepaRG_CYP2E1: Life Technologies and Expression Analysis (LTEA) Assay for CYP2E1 using HepaRG (AID 2283485)
# Summary of the method: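 Assay uses 48 h exposure of HepaRG hepatic cells, eight concentrations to 100 uM. Expression of CYP2E1 is quantified by TaqMan qRT-PCR with ACTB, GAPDH and POLR2A normalization; curves fitted in both directions relative to vehicle.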
# CYP4A11 (gene 1579) = assay: LTEA_HepaRG_CYP4A11: Life Technologies and Expression Analysis (LTEA) Assay for CYP4A11 using HepaRG (AID 2283486)
# Summary of the method: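 Readout is CYP4A11 mRNA induction or suppression (qRT-PCR, ACTB/GAPDH/POLR2A normalization) in human HepaRG cells after 48 h chemical treatment, concentrations to 100 uM in 0.5% DMSO, fitted bidirectionally against vehicle.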
# [1] = read-out: DNA damage-inducible transcript 3 (DDIT3), DDIT3 (gene 1649); assay: LTEA_HepaRG_DDIT3: Life Technologies and Expression Analysis (LTEA) Assay for DNA damage-inducible transcript 3 (DDIT3) using HepaRG (AID 2283488)
# Summary of the method: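 Eight-point concentration-response (100 uM highest, half-log dilutions) in HepaRG, 48 h, duplicate wells. Endpoint: qRT-PCR mRNA, normalized (ACTB, GAPDH, POLR2A), bidirectional fitting with DMSO as baseline.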
# [2] = read-out: Early growth response protein 1 (EGR1) transcription factor, EGR1 (gene 1958); assay: LTEA_HepaRG_EGR1: Life Technologies and Expression Analysis (LTEA) Assay for Early growth response protein 1 (EGR1) transcription factor using HepaRG (AID 2283490)
# Summary of the method: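 HepaRG, 48 h exposure, 8-pt half-log series from 100 uM, 0.5% DMSO vehicle; EGR1 transcript by TaqMan qRT-PCR (Fluidigm array), housekeeping-normalized; bidirectional fit relative to DMSO baseline.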
# [3] = read-out: Ezrin (EZR), EZR (gene 7430); assay: LTEA_HepaRG_EZR: Life Technologies and Expression Analysis (LTEA) Assay for Ezrin (EZR) using HepaRG (AID 2283491)
# Summary of the method: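 EZR transcript levels came from Fluidigm qRT-PCR and were normalized to three housekeeping genes after 48 h chemical exposure of HepaRG cells. Dosing used an 8-point half-log series with a 100 uM top concentration in 0.5% DMSO, tested in duplicate; both directions were fitted versus vehicle.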
# [4] = read-out: Cytochrome P450 3A7 (Homo sapiens) (UniProt P24462); assay: LTEA_HepaRG_CYP3A7: Life Technologies and Expression Analysis (LTEA) Assay for CYP3A7 using HepaRG (AID 2283492)
# Summary of the method: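 Cells were thawed, plated, cultured 48 h, then treated for a further 48 h with chemicals (eight-point half-log series from 100 uM, 0.5% DMSO). RNA was isolated and CYP3A7 expression quantified by qRT-PCR normalised to ACTB, GAPDH and POLR2A.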
# CYP3A5 (gene 1577) = assay: LTEA_HepaRG_CYP3A5: Life Technologies and Expression Analysis (LTEA) Assay for CYP3A5 using HepaRG (AID 2283493)
# Summary of the method: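 Readout was CYP3A5 mRNA by qRT-PCR. HepaRG cultures were exposed for 48 h in serum-free induction medium to chemicals at up to 100 uM, and responses were fitted in both directions relative to DMSO vehicle.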
# [5] = read-out: Fatty Acid-Binding Protein 1 (FABP1), FABP1 (gene 2168); assay: LTEA_HepaRG_FABP1: Life Technologies and Expression Analysis (LTEA) Assay for Fatty Acid-Binding Protein 1 (FABP1) using HepaRG (AID 2283494)
# Summary of the method: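 qRT-PCR readout of FABP1 transcript (normalized to three housekeeping genes) after 48 h chemical exposure of HepaRG cells; eight concentrations, half-log steps, max 100 uM, 0.5% DMSO vehicle; gain or loss fitted relative to DMSO baseline.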
# [6] = read-out: Cytochrome P450 4A22 (Homo sapiens) (UniProt Q5TCH4); assay: LTEA_HepaRG_CYP4A22: Life Technologies and Expression Analysis (LTEA) Assay for Cytochrome P450 4A22 (CYP4A22) using HepaRG (AID 2283495)
# Summary of the method: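 Cryopreserved HepaRG cells, plated and cultured 48 h, then switched to serum-free induction medium and treated 48 h (duplicates, up to 100 uM, half-log steps, 0.5% DMSO). Expression change of CYP4A22 was fitted bidirectionally against vehicle.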
# [7] = read-out: Cytochrome P450 7A1 (Homo sapiens) (UniProt P22680); assay: LTEA_HepaRG_CYP7A1: Life Technologies and Expression Analysis (LTEA) Assay for Cytochrome P450 7A1 (CYP7A1) using HepaRG (AID 2283496)
# Summary of the method: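 Using 0.5% DMSO as vehicle and baseline, chemicals were tested in duplicate over an 8-point range from 100 uM on HepaRG cells for 48 h; qRT-PCR signals were normalised to ACTB, GAPDH and POLR2A.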
# [8] = read-out: Glutathione S-Transferase (GSTA2), GSTA2 (gene 2939); assay: LTEA_HepaRG_GSTA2: Life Technologies and Expression Analysis (LTEA) Assay for Glutathione S-Transferase (GSTA2) using HepaRG (AID 2283497)
# Summary of the method: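 qRT-PCR readout of GSTA2 transcript, normalized to three housekeeping genes, fitted bidirectionally against 0.5% DMSO baseline. Differentiated HepaRG cells received compound for 48 h at 8 concentrations (top 100 uM, half-log steps).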
# [9] = read-out: Glutamate-cysteine ligase catalytic (GCLC), GCLC (gene 2729); assay: LTEA_HepaRG_GCLC: Life Technologies and Expression Analysis (LTEA) Assay for Glutamate-cysteine ligase catalytic (GCLC) using HepaRG (AID 2283498)
# Summary of the method: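 HepaRG, 48 h exposure, 8-pt half-log series from 100 uM, 0.5% DMSO vehicle; TaqMan qRT-PCR for GCLC mRNA, housekeeping-normalized; bidirectional curve fit vs DMSO baseline.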
# [10] = read-out: growth arrest and DNA damage 45 (GADD45G), GADD45G (gene 10912); assay: LTEA_HepaRG_GADD45G: Life Technologies and Expression Analysis (LTEA) Assay for growth arrest and DNA damage 45 (GADD45G) using HepaRG (AID 2283499)
# Summary of the method: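 Human hepatic HepaRG line treated 48 h with chemicals (eight concentrations, half-log steps from 100 uM); transcript induction or repression of GADD45G scored by qRT-PCR versus DMSO vehicle.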
# [11] = read-out: Glutamate-cysteine ligase regulatory (GCLM), GCLM (gene 2730); assay: LTEA_HepaRG_GCLM: Life Technologies and Expression Analysis (LTEA) Assay for Glutamate-cysteine ligase regulatory (GCLM) using HepaRG (AID 2283500)
# Summary of the method: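 In this multiplexed HepaRG gene-expression assay, GCLM mRNA change after 48 h treatment (8 concentrations, max 100 uM) was scored against DMSO by bidirectional curve fitting.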
# [12] = read-out: Glutathione S-transferase M3 (GSTM3), GSTM3 (gene 2947); assay: LTEA_HepaRG_GSTM3: Life Technologies and Expression Analysis (LTEA) Assay for Glutathione S-transferase M3 (GSTM3) using HepaRG (AID 2283501)
# Summary of the method: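 Changes in GSTM3 expression, an oxidative-stress marker, were scored by bidirectional curve fitting against 0.5% DMSO vehicle. Human HepaRG cultures received chemicals for 48 h in duplicate, highest concentration 100 uM with half-log dilutions.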
# [13] = read-out: Heat shock 70 kDa protein 1 (HSPA1A), gene 3303; assay: LTEA_HepaRG_HSPA1A: Life Technologies and Expression Analysis (LTEA) Assay for Heat shock 70 kDa protein 1 (HSPA1A) using HepaRG (AID 2283502)
# Summary of the method: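 An oxidative-stress marker readout: HepaRG cells treated 48 h in duplicate with an eight-point series (highest 100 uM) had HSPA1A mRNA quantified by TaqMan qRT-PCR. Activity was fitted in both directions using 0.5% DMSO as baseline.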
# [14] = read-out: Cytochrome P450 3A4 (Homo sapiens) (UniProt P08684); assay: LTEA_HepaRG_CYP3A4: Life Technologies and Expression Analysis (LTEA) Assay for CYP3A4 using HepaRG (AID 2283487)
# Summary of the method: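 Differentiated HepaRG cells, plated 48 h, then dosed 48 h in serum-free induction medium with 0.5% DMSO, 8 half-log concentrations up to 100 uM, duplicate. CYP3A4 mRNA by qRT-PCR, normalized to ACTB/GAPDH/POLR2A; bidirectional fit versus DMSO.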
# Chain of Cytochrome P450 3A4 (Homo sapiens) (P08684 whole entry, looked up): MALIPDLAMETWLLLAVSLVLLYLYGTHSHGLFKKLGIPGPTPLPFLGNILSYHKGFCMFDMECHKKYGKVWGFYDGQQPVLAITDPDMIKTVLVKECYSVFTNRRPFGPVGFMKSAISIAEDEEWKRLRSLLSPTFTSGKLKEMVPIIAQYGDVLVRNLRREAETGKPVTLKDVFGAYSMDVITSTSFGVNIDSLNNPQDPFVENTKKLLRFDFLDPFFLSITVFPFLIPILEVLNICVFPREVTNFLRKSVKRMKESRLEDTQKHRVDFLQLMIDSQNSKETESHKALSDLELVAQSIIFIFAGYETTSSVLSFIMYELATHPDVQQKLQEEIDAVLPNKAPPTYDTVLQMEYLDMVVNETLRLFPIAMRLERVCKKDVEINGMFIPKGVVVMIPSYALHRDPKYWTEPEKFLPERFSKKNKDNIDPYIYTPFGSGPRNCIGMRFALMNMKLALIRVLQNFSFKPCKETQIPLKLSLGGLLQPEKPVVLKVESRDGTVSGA
# Chain of Cytochrome P450 3A7 (Homo sapiens) (P24462 whole entry, looked up): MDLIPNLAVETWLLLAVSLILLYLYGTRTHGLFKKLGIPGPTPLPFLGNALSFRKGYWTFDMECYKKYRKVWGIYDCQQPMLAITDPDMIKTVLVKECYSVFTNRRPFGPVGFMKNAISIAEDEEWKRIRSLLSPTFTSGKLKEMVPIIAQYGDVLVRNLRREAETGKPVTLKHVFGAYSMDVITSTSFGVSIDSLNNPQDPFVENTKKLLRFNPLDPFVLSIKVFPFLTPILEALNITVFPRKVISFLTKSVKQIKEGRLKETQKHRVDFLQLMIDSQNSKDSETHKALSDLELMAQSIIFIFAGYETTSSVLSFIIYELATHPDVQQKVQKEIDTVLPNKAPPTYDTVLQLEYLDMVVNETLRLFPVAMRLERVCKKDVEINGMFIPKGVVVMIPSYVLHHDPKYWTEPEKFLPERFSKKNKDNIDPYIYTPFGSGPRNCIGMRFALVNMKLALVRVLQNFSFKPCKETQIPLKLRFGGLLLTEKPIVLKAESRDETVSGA
compound,measurement,setting,value
CCCCC(CC)COC(=O)c1ccccc1C(=O)OCC(CC)CCCC (stereo unspecified),outcome,CYP2C8 (gene 1558),inactive
same,outcome,CYP2C9 (gene 1559),inactive
same,outcome,CYP2E1 (gene 1571),inactive
same,outcome,CYP4A11 (gene 1579),inactive
same,outcome,[1],inactive
same,outcome,[2],inactive
same,outcome,[3],inactive
same,outcome,[4],inactive
same,outcome,CYP3A5 (gene 1577),inactive
same,outcome,[5],inactive
same,outcome,[6],inactive
same,outcome,[7],inactive
same,outcome,[8],inactive
same,outcome,[9],inactive
same,outcome,[10],inactive
same,outcome,[11],inactive
same,outcome,[12],inactive
same,outcome,[13],inactive
CCNc1nc(Cl)nc(NCC)n1,outcome,CYP2C8 (gene 1558),inactive
same,outcome,CYP2C9 (gene 1559),inactive
same,outcome,CYP2E1 (gene 1571),inactive
same,outcome,CYP4A11 (gene 1579),inactive
same,outcome,[1],inactive
same,outcome,[2],inactive
same,outcome,[3],inactive
same,outcome,[4],inactive
same,outcome,CYP3A5 (gene 1577),inactive
same,outcome,[5],inactive
same,outcome,[6],inactive
same,outcome,[7],inactive
same,outcome,[8],inactive
same,outcome,[9],inactive
same,outcome,[10],inactive
same,outcome,[11],inactive
same,outcome,[12],inactive
same,outcome,[13],inactive
COP(=S)(OC)Oc1nc(Cl)c(Cl)cc1Cl,outcome,CYP2C8 (gene 1558),inactive
same,outcome,CYP2C9 (gene 1559),inactive
same,outcome,CYP2E1 (gene 1571),inactive
same,outcome,CYP4A11 (gene 1579),inactive
same,outcome,[1],inactive
same,outcome,[2],inactive
same,outcome,[3],inactive
same,outcome,[4],inactive
same,outcome,CYP3A5 (gene 1577),inactive
same,outcome,[5],inactive
same,outcome,[6],inactive
same,outcome,[7],inactive
same,outcome,[8],inactive
same,outcome,[9],inactive
same,outcome,[10],inactive
same,outcome,[11],inactive
same,outcome,[12],inactive
same,outcome,[13],inactive
CCCN(CCC)c1c([N+](=O)[O-])cc(S(N)(=O)=O)cc1[N+](=O)[O-],outcome,CYP2C8 (gene 1558),inactive
same,AC50,CYP2C9 (gene 1559),95 µM (active) and 82 µM (active)
same,outcome,CYP2C9 (gene 1559),inactive
same,AC50,CYP4A11 (gene 1579),93.5 µM (active) and 15.8 µM (active)
same,outcome,CYP4A11 (gene 1579),inactive
same,AC50,[14],8.79 µM (active) and 12.1 µM (active) and 90.8 µM (active)
same,AC50,[1],93.7 µM (active) and 67.7 µM (active)
same,outcome,[1],inactive
same,AC50,[2],93.2 µM (active) and 83.6 µM (active) and 78.9 µM (active)
same,AC50,[3],95.9 µM (active) and 78 µM (active)
same,outcome,[3],inactive
same,AC50,[4],6.08 µM (active)
same,outcome,[4],inactive
same,AC50,CYP3A5 (gene 1577),93.8 µM (active) and 50 µM (active)
same,outcome,CYP3A5 (gene 1577),inactive
same,AC50,[5],93.5 µM (active) and 35.6 µM (active) and 34.9 µM (active)
same,AC50,[8],91 µM (active) and 68.4 µM (active) and 83.1 µM (active)
same,AC50,[9],70.9 µM (active) and 83.9 µM (active)
same,outcome,[9],inactive
same,outcome,[10],inactive
same,AC50,[11],92 µM (active)
same,outcome,[11],inactive
same,outcome,[12],inactive
same,AC50,[13],70.7 µM (active) and 75.6 µM (active) and 50 µM (active)
COc1ccc(C(c2ccc(OC)cc2)C(Cl)(Cl)Cl)cc1,outcome,CYP2C8 (gene 1558),inactive
same,outcome,CYP2C9 (gene 1559),inactive
same,AC50,CYP2E1 (gene 1571),66 µM (active)
same,AC50,CYP4A11 (gene 1579),79 µM (active)
same,AC50,[1],75 µM (active)
same,AC50,[2],73 µM (active)
same,AC50,[3],79.8 µM (active)
same,outcome,[4],inactive
same,outcome,CYP3A5 (gene 1577),inactive
same,AC50,[5],65.4 µM (active)
same,AC50,[6],71.9 µM (active)
same,AC50,[7],40.2 µM (active)
same,AC50,[8],90.3 µM (active)
same,AC50,[9],76.3 µM (active)
same,AC50,[10],56.2 µM (active)
same,AC50,[11],49.8 µM (active)
same,outcome,[12],inactive
same,AC50,[13],29.8 µM (active)

# From PubChem BioAssay (EPA / NIEHS)
